# Assay results as given in the supplement of paper PMC6555819.
# Tested on: PPARg DBDmut IVT, anti-PPARg (DBD mutation: PPARg1 K132A/R137A, NR concentration 270 nM)
# Assay: PBM binding z-score (relative to random genomic background probes); higher = stronger binding; sequences stand for … in GC…GCGATTGACAGCGTAGAATGAAGG
# In short: (§1)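 Each nuclear receptor dimer, without ligand, was incubated for 1 h on custom Agilent 4×180K protein-binding microarrays. Binding was detected with antibodies against each partner (one per run), and scanned fluorescence was regression-normalized. The binding z-scores are referenced to random human genomic background probes.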
row,Sequence,PBM binding z-score
1,TCTTGTACATCAACAGGAGGTTAAGAAAGATCGA,1.51
2,TCTTGTAGATCAACAGGAGGTTATGAAAGATCGA,1.46
3,TCATATAGGTAATACAGGTGGAAGTCGGCATCTA,0.905
4,GCTATTAGTTGAAAGGGCCACCGAATGATTCTCG,-0.248
5,CCTATTAGTTGACTATAAGGGCAACCGAAGCTCG,0.398
6,TATACAGGGTCAAAGGACAGAGTACGAATGTCGA,2.81
7,CCTCGGAGGACAACAAGAGGTCAGAGCTGCCAGA,-1.03
8,TCTATTAGTTGAAGCGCAACCGACGAGTCCGTTT,1.23
9,ACAATGAGGTTATACGTAGATCAGGGAAGAAAGT,1.68
10,ATCTCTAGGTAACCAAGTTAAGTGAATGCCGAAC,1.07
11,ATCTCCAGGTAACCAAGTTCAGTGAATGCCGAAC,0.957
12,TCTACTAGGTCAGTTGGTCAGCTAACGAGCTGCC,0.835
13,GCATATAGGTAATACAAGTTGAAAGTCCGATTGT,0.954
14,TAGCCTAGGTCATGGGCCAATATACCACGCGAAC,-0.176
15,GCGACTGGGGCAAAGCAGGTTACCCTAAGGTTGG,-1.15
16,CAAACTAGGTCACCGGAACGTCAAAGTCCGCATG,1.58
17,ATCTCTAGTTAAAAGTTCAGTGAATCCCGAGGAT,1.16
18,ATACCAAGGAGATCGTGAGGTCGTTGATACTAAC,0.112

# Tested on: PPARg homodimer (NR concentration 180 nM)
# Assay: as above
# In short: as §1
row,Sequence,PBM binding z-score
1,CGTCCAAGGTTAGAGAGGTCAGTGAATGCCGAGT,2.67
2,TCTAGCTGGCCAGAGGGTCACTCAAGAGGTACGG,0.244
3,TCTATTAGTTGAGTAGGGCAACCGAAACAGCGGA,0.0171
4,GGAACGAGGGCAAAGTTGAGAGCATCTGTCGACG,0.644
5,CCTATGAGTTGACCATAAGGGCAACCGAAGCTCG,1.05
6,CAAACTAGGTCACGAAAGGTCAAAGTAGAATGAC,6.18
7,GCTAGCAGGACATTTGGGTCACTCAATGACGGGC,-0.156
8,GCGACTGGGGCAAAGCAGGTTACCAAAAGGTTGG,-0.131
9,CCTAGTTCGTCAGGAGGTCACACACCGGATATGA,5.39
10,GCTGCTAGGTCAATTGATGGTCAGCTAAAGCTCG,0.889
11,TCTTGTACATCAAAGGTTAAGAAAGCCGAAGCCT,1.01
12,ACTAGTTGGTCAGCTGACGTCACACACAATTCGG,0.152
13,ATATGTAGGTTATCGGGTCGTTCAGTTTGCGCAT,1.6
14,TCTTGTAGATCCATAGAGGTTAAGAAAGTGCGCT,0.227
15,TCTGCTAGGTCACCGATGGTCAGCTAATCTGCTA,0.378
16,AGTCAAAGTTCAGGACGAGCTAACGTAAAGCACG,1.5
17,ACTATGAGTTGACTTAGGGCAACCGATACGACGC,0.141
18,CCTACTGGGCCAAAAAGGTCATTGACGCCGATAA,2.91
19,GCGACTGGGGCACCAGCAGGTTACCATAACTTAA,-0.202
20,TGTCAAAGTTCAAGGGTAACGTAAGTATCCACAC,2.41

row,Sequence,PBM binding z-score
1,CCTACTGGGTCAAAAAGGTCATTGATGCCGATAA,4.23
2,TTACCAGGGTGAGCTGAGGTCGTTGATCCAACTC,0.323
3,TCTTGTACATCAACAGGAGGTTAAGAAAGATCGA,-0.544
4,TCTTGTAGATCAACAGGAGGTTATGAAAGATCGA,-0.255
5,TCATATAGGTAATACAGGTGGAAGTCGGCATCTA,0.801
6,GCTATTAGTTGAAAGGGCCACCGAATGATTCTCG,0.586
7,CCTATTAGTTGACTATAAGGGCAACCGAAGCTCG,0.891
8,TATACAGGGTCAAAGGACAGAGTACGAATGTCGA,2.18
9,CCTCGGAGGACAACAAGAGGTCAGAGCTGCCAGA,1.86
10,TCTATTAGTTGAAGCGCAACCGACGAGTCCGTTT,0.5
11,ACAATGAGGTTATACGTAGATCAGGGAAGAAAGT,0.816
12,ATCTCTAGGTAACCAAGTTAAGTGAATGCCGAAC,0.347
13,ATCTCCAGGTAACCAAGTTCAGTGAATGCCGAAC,0.841
14,TCTACTAGGTCAGTTGGTCAGCTAACGAGCTGCC,1.78
15,GCATATAGGTAATACAAGTTGAAAGTCCGATTGT,0.423
16,TAGCCTAGGTCATGGGCCAATATACCACGCGAAC,1.44
17,GCGACTGGGGCAAAGCAGGTTACCCTAAGGTTGG,0.0575
18,CAAACTAGGTCACCGGAACGTCAAAGTCCGCATG,2.42
19,ATCTCTAGTTAAAAGTTCAGTGAATCCCGAGGAT,1.56
20,ATACCAAGGAGATCGTGAGGTCGTTGATACTAAC,0.128

# Tested on: PXR:RXRa (NR concentration 270 nM, RXRa partner concentration 90 nM)
# Assay: as above
# In short: as §1
row,Sequence,PBM binding z-score
1,CGTCCAAGGTTAGAGAGGTCAGTGAATGCCGAGT,4.07
2,TCTAGCTGGCCAGAGGGTCACTCAAGAGGTACGG,1.38
3,TCTATTAGTTGAGTAGGGCAACCGAAACAGCGGA,-0.0938
4,GGAACGAGGGCAAAGTTGAGAGCATCTGTCGACG,1.42
5,CCTATGAGTTGACCATAAGGGCAACCGAAGCTCG,1.1
6,CAAACTAGGTCACGAAAGGTCAAAGTAGAATGAC,6.93
7,GCTAGCAGGACATTTGGGTCACTCAATGACGGGC,0.607
8,GCGACTGGGGCAAAGCAGGTTACCAAAAGGTTGG,0.48
9,CCTAGTTCGTCAGGAGGTCACACACCGGATATGA,5.2
10,GCTGCTAGGTCAATTGATGGTCAGCTAAAGCTCG,0.861
11,TCTTGTACATCAAAGGTTAAGAAAGCCGAAGCCT,1.73
12,ACTAGTTGGTCAGCTGACGTCACACACAATTCGG,0.163
13,ATATGTAGGTTATCGGGTCGTTCAGTTTGCGCAT,1.91
14,TCTTGTAGATCCATAGAGGTTAAGAAAGTGCGCT,2.66
15,TCTGCTAGGTCACCGATGGTCAGCTAATCTGCTA,1.91
16,AGTCAAAGTTCAGGACGAGCTAACGTAAAGCACG,1.98
17,ACTATGAGTTGACTTAGGGCAACCGATACGACGC,0.608
18,CCTACTGGGCCAAAAAGGTCATTGACGCCGATAA,4.65
19,GCGACTGGGGCACCAGCAGGTTACCATAACTTAA,0.0556
20,TGTCAAAGTTCAAGGGTAACGTAAGTATCCACAC,4.83

row,Sequence,PBM binding z-score
1,CCTACTGGGTCAAAAAGGTCATTGATGCCGATAA,6.02
2,TTACCAGGGTGAGCTGAGGTCGTTGATCCAACTC,5.42
3,TCTTGTACATCAACAGGAGGTTAAGAAAGATCGA,0.873
4,TCTTGTAGATCAACAGGAGGTTATGAAAGATCGA,0.762
5,TCATATAGGTAATACAGGTGGAAGTCGGCATCTA,0.571
6,GCTATTAGTTGAAAGGGCCACCGAATGATTCTCG,-0.34
7,CCTATTAGTTGACTATAAGGGCAACCGAAGCTCG,0.229
8,TATACAGGGTCAAAGGACAGAGTACGAATGTCGA,3.68
9,CCTCGGAGGACAACAAGAGGTCAGAGCTGCCAGA,3.04
10,TCTATTAGTTGAAGCGCAACCGACGAGTCCGTTT,0.326
11,ACAATGAGGTTATACGTAGATCAGGGAAGAAAGT,1.19
12,ATCTCTAGGTAACCAAGTTAAGTGAATGCCGAAC,0.282
13,ATCTCCAGGTAACCAAGTTCAGTGAATGCCGAAC,2.24
14,TCTACTAGGTCAGTTGGTCAGCTAACGAGCTGCC,0.537
15,GCATATAGGTAATACAAGTTGAAAGTCCGATTGT,0.787
16,TAGCCTAGGTCATGGGCCAATATACCACGCGAAC,1.86
17,GCGACTGGGGCAAAGCAGGTTACCCTAAGGTTGG,0.0911
18,CAAACTAGGTCACCGGAACGTCAAAGTCCGCATG,1.83
19,ATCTCTAGTTAAAAGTTCAGTGAATCCCGAGGAT,1.9
20,ATACCAAGGAGATCGTGAGGTCGTTGATACTAAC,1.65
